Screening data from PubChem.
CYP2C19 inh: human CYP2C19 inhibition. P33261. CYP2C19 Supersomes, luciferin-H EGE luminescence, 30 min. inhibition, % at 5 µM. 96,000 compounds, 21% hits;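 active = CYP2C19 inhibition above a set limit at 5 µM in the primary screen, cut at about 50% in these data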;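 also: plate controls were negative control wells for no effect and 2.5 mM tranylcypromine positive control for full effect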
Target sequence (P33261 whole entry, looked up): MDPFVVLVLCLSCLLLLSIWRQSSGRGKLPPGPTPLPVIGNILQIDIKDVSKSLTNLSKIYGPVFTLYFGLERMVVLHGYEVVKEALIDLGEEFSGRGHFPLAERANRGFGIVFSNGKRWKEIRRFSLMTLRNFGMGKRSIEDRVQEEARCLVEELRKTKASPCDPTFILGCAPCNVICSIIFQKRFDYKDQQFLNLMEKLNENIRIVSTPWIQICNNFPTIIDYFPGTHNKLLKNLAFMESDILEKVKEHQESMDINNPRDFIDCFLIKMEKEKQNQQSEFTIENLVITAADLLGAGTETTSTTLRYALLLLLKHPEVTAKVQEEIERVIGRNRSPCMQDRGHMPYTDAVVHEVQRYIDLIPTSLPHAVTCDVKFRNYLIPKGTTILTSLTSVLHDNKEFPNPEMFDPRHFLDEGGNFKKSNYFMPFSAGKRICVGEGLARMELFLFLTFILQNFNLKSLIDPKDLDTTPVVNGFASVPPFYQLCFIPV
CYP2C9 inhib: inhibitors of human CYP2C9 | CYP2C9 Supersomes, luciferin-H conversion, luminescence | AID 777 | 96,000 compounds, 20% hits | inhibition, % at 5 µM | P11712;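 active = blocking of liver enzyme CYP2C9 beyond about 50% at 5 µM, limit read from the data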
CYP2C19 activ: activators of human cytochrome P450 2C19; AID 1025; P33261; recombinant CYP2C19, luciferin-H EGE luminescence; stronger effect = higher value; 0 = fully inhibited enzyme, 1 = untreated enzyme; activation factor at 5 µM; 96,000 tested, under 10 active;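 active = activation factor of at least 2 at 5 µM in the primary screen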;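 also: 0 = wells with 2.5 mM tranylcypromine and 1 = vehicle-only wells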
MRP1 act: activators of MRP-1; AID 799; viability increase, % at 10 µM; H69AR cells + doxorubicin, viability rescue, CellTiter-Glo; 140,000 compounds, 0.61% hits;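 active = viability gain under doxorubicin at or above a set limit, the compound median plus 3 SD, cut at about 4.7% in these data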;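 also: MRP-1 overexpressing cells given doxorubicin 25 µM after compound pretreatment; 18-22 h compound pretreatment then 72 h with doxorubicin before readout; 0% = doxorubicin-only wells and 100% = vehicle-treated cells without doxorubicin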
MRP resist rev: MRP-mediated drug resistance reversal | 85,000 compounds, 0.04% hits | differential viability (reversal), % at 10 µM | H69AR cells + 2 uM doxorubicin, CellTiter-Glo, 72 h | AID 602;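 active = viability drop by adding the cancer drug above about 55%, with treated viability meeting a 40% cutoff, limit read from the data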;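 also: viability without doxorubicin minus viability with 2 µM doxorubicin for each compound; larger differential means the compound sensitizes cells more to doxorubicin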
CYP2C9 activ: CYP2C9 (human) activation; 96,000 compounds, 1.4% hits; activation factor at 5 µM; recombinant CYP2C9, luciferin-H conversion, luminescence; stronger effect = higher value; factor 1 = untreated enzyme, 0 = blocked; P11712;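 active = activation factor of 2 or more for CYP2C9 at a 5 µM dose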;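 also: 0 = sulfaphenazole-blocked wells and 1 = vehicle-only wells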
Numbers without * were called inactive; nt = not tested or not shown. A selection: hits, their analogues and other compounds. The true share with any hit is near 21%.

SMILES	CYP2C19 inh	CYP2C9 inhib	CYP2C19 activ	MRP1 act	MRP resist rev	CYP2C9 activ
CC(C)(C)c1[nH]nc2c1C(c1ccc(OC(=O)c3ccco3)cc1)C(C#N)=C(N)O2 (centres undefined)	65*	71*	0.3	-1	-5	0.3
O=S(=O)(Nc1cccc2ccccc12)N1CCCC1	68*	10	0.3	-1	6	0.9
Clc1ccc(OCCn2c(-c3ccco3)nc3ccccc32)cc1	59*	56*	0.4	1	6	0.4
Cc1cc(C)n(-c2nnc(C)n2/N=C/c2cc(Br)ccc2OCc2ccccc2)n1	20	37	0.8	-2	-46	0.6
O=S(=O)(NCC1CCCO1)c1ccc(S(=O)(=O)N(Cc2ccc(F)cc2)Cc2ccco2)cc1 (centres undefined)	nt	nt	nt	-2	nt	nt
c1ccc(CCN2CCN(c3ncnc4c3cnn4-c3ccccc3)CC2)cc1	79*	78*	0.2	-3	11	0.2
O=C(OCn1nnc2ccccc2c1=O)c1ccc(N2CCOCC2)c([N+](=O)[O-])c1	nt	nt	nt	-1	nt	nt
COc1ccc(N2C(=O)CCC(C(=O)O)C2c2ccc(F)cc2)cc1 (centres undefined)	-8	-5	1.1	1	13	1.1
COC(=O)\C(C(C)=O)=C(/C=C/C=C/C=C/N(C)C)N(C)C	0	7	1	-1	-4	0.9
COc1c2occc2c(OC)c2c(=O)cc(C(F)(F)C(F)(F)F)oc12	98*	61*	0	-1	3	0.4
O=C(N/N=C\c1ccccn1)C1COc2cc3ccccc3cc2O1 (centres undefined)	14	-4	0.9	0	nt	1
CN1CCN(c2ccccc2NC(=O)c2cccc(OCc3ccccc3)c2)CC1	50	52*	0.5	-3	-26	0.5
CCOC(=O)c1[nH]cc(-c2ccccc2)c1N1CCOCC1	93*	31	0.1	-1	28	0.7
COc1ccc(NC(=S)NC(NC(=O)/C=C/c2ccccc2)C(Cl)(Cl)Cl)cc1 (centres undefined)	24	80*	0.8	-2	nt	0.2
COC(=O)CCCc1nc2ccccc2s1	38	24	0.6	-1	18	0.8
COc1ccc(OC)c(NC(=O)C2CC(=O)N(c3ccc(Br)cc3)C2)c1 (centres undefined)	86*	84*	0.1	-1	nt	0.2
CN(/N=C\c1ccc(O)c(O)c1)c1nc(-c2ccccc2)cc(-c2ccccc2)n1	nt	nt	nt	-5	nt	nt
Cc1cc(C)nc(N2CCCC(C(=O)NC(C)CCc3ccco3)C2)n1 (centres undefined)	74*	59*	0.3	-2	13	0.4
C/C(=N/NC(=O)c1sc(=S)n(C)c1C)c1ccccc1	nt	nt	nt	-4	nt	nt
Cc1ccc(-c2noc(CSc3nnc(Cc4cccs4)n3-c3ccccc3)n2)cc1	72*	49	0.3	-3	-9	0.5
CC1CC(C)CN(c2ccc(-n3cnnn3)cc2[N+](=O)[O-])C1 (centres undefined)	64*	19	0.4	-3	nt	0.8
CSc1c(-c2ccccc2)nc2ccc(Cl)cc2c1C(=O)O	2	81*	1	2	nt	0.2
CCOc1ccc(CCNC(=O)COC(=O)/C=C/c2ccc(OCC#N)c(OC)c2)cc1OCC	nt	nt	nt	-2	nt	nt
Cc1ccc(OP(=O)(Nc2c(C)n(C)n(-c3ccccc3)c2=O)Oc2ccc(C)cc2)cc1	nt	nt	nt	-5	nt	nt
O=C(Nc1nc(-c2cc3ccccc3oc2=O)cs1)c1ccco1	-10	10	1.1	-3	-4	0.9
SMILES	CYP2C19 inh	CYP2C9 inhib	CYP2C19 activ	MRP1 act	MRP resist rev	CYP2C9 activ
CN(C)c1ncc(S(=O)(=O)c2ccc(Cl)cc2)c(-c2ccccc2)n1	97*	60*	0	-3	nt	0.4
CCCOc1ccc2ccccc2c1/C=N/n1cnnc1	60*	57*	0.4	-3	nt	0.4
COc1cc(C)c(C)cc1S(=O)(=O)N1CCN(Cc2ccc3c(c2)OCO3)CC1	62*	-2	0.4	-2	17	1
O=C(COc1ccc(Br)cc1)NCc1ccccn1	65*	37	0.4	2	-4	0.6
COc1ccc(Cn2c(SCC(=O)NCc3ccco3)nc3ccsc3c2=O)cc1	45	40	0.6	-3	22	0.6
CCOC(=O)c1nnn(-c2nonc2N)c1COc1ccccc1	48	88*	0.5	-2	-30	0.1
C=C(C)C(=O)Nc1ccc(OC(F)(F)C(F)F)c(NC(=O)C(=C)C)c1	-7	-1	1.1	0	-8	1
Cn1c(=O)c2c(nc(NCc3ccc4c(c3)OCO4)n2Cc2ccccc2Cl)n(C)c1=O	1	1	1	-1	-11	1
CCN1CCN(CCCNC(=O)c2cc3sccc3n2CC)CC1	-12	-6	1.1	-3	11	1.1
O=C(O)C1CCCCC1C(=O)Nc1ccc(Cl)cc1Cl (centres undefined)	37	22	0.6	-2	0	0.8
Cc1ccccc1CNC(=O)c1ccccc1C(=O)O	nt	nt	nt	-1	-6	nt
CCOC(=O)CSC1=C(C#N)C(c2ccc(F)cc2)C(C(C)=O)=C(C)N1 (centres undefined)	42	51*	0.6	2	-5	0.5
COc1ccccc1C(=O)NNC1=C(C(=O)C(F)(F)F)CCC1	6	21	0.9	-2	nt	0.8
COc1ccc(NC(=O)C(Sc2nnc(-c3ccncc3)n2-c2ccccc2C)c2ccccc2)cc1Cl (centres undefined)	nt	nt	nt	-4	nt	nt
CC1CCCN(S(=O)(=O)c2ccc(S(=O)(=O)NC(C)c3cccs3)cc2)C1 (centres undefined)	100*	74*	0	-3	nt	0.3
COc1cc(S(=O)(=O)n2nnc3ccccc32)c(OC)cc1Cl	nt	nt	nt	2	-9	nt
CCN(CC)S(=O)(=O)c1cccc(-c2nnc(SCCOc3ccc(Cl)cc3)o2)c1	61*	-97	0.4	0	30	2*
CCOC(=O)c1c(C)n(C)c2ccc(OCC(O)CN3CCN(C)CC3)cc12 (centres undefined)	19	8	0.8	-3	0	0.9
Cc1ccc(C)c(OCc2nc(-c3cccnc3)no2)c1	90*	31	0.1	-3	nt	0.7
Cc1cccc(S(=O)(=O)Nc2cccc(-c3cn4ccsc4n3)c2)c1	80*	91*	0.2	-2	nt	0.1
COc1ccc(CCNC(=O)c2cc3sc(Cl)cc3n2C)cc1OC	69*	74*	0.3	0	35	0.3
COc1ccc(/C=C2\C(=O)N(Cc3ccc(F)cc3)CC(=O)N2Cc2ccccc2)cc1	72*	88*	0.3	-4	nt	0.1
Cn1c(CS(=O)Cc2c(Cl)cccc2Cl)nnc1SCc1ccc(Cl)cc1 (centres undefined)	19	19	0.8	3	nt	0.8
O=C(Cn1c(NCCO)nc2ccccc21)NCCc1ccc(F)cc1	17	-2	0.8	-4	-4	1
Cc1ccc(C(C#N)N2CCOCC2)cc1 (centres undefined)	nt	nt	nt	-2	nt	nt
N#Cc1nc(COc2ccc(-c3ccccc3)cc2)oc1NCCCN1CCOCC1	23	49	0.8	-6	-10	0.5
